Structures are written as SMILES. Records with an inconclusive call do not appear. The source made the active and inactive calls. How the source made its calls, unless noted: active means hit-call score of the fitted dose curve at least 0.9, where 1 is the maximum; inactive means score below 0.9.

Assay [1] can be described thus: ATG_PBREM_CIS: Attagene CIS-FACTORIAL HepG2 Assay for human Phenobarbital-responsive Enhancer Module (PBREM) (AID 2282955). The note with it: HepG2 PBREM cis-reporter, Attagene multiplexed transcription; actives raise or lower the signal. In outline:
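HepG2, transient MRTU transfection, 24 h dosing; RNA → oligo(dT) RT → PCR → 6-FAM extension → HpaI → CE. Bidirectional fit vs DMSO.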

Assay [2] is described as follows: ATG_PXRE_CIS: Attagene CIS-FACTORIAL HepG2 Assay for human Pregnane X Receptor Element (PXRE) (AID 2282957). The note with it: HepG2 Attagene CIS-FACTORIAL PXRE reporter, mRNA; actives raise or lower the signal. In outline: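 Cells: HepG2, transiently transfected reporter units under cis promoter control. Exposure: 24 h. Detection: reporter mRNA via RT-PCR/CE fluorescence; bidirectional fitting, DMSO-referenced.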

Assay [3] can be described thus: ATG_Sox_CIS: Attagene CIS-FACTORIAL HepG2 Assay for human SRY-box transcription factor (SOX) (AID 2282960). To be noted: HepG2 Attagene cis-factorial SOX reporter, mRNA; actives raise or lower the signal. In outline: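 Cells were transfected with reporter constructs under cis-regulatory promoters, then exposed to chemicals for 24 h. Reporter transcripts were quantified by fluorescence after RT-PCR and capillary electrophoresis; activity was fitted in both directions against DMSO.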

The target in assay [4] is Transcription factor Sp1 (Homo sapiens) (UniProt P08047). Kind of assay: ATG_Sp1_CIS: Attagene CIS-FACTORIAL HepG2 Assay for human Specificity Protein 1 (Sp1) (AID 2282961). The note with it: HepG2 Sp1 cis-reporter transcription, actives raise or lower the signal. In outline:
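Measures mRNA induction of an Sp1-linked reporter in HepG2 cells 24 h post-dosing. Multiplexed reporters read by RT-PCR and capillary electrophoresis; DMSO serves as negative control and baseline.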

A short description of assay [5]: ATG_SREBP_CIS: Attagene CIS-FACTORIAL HepG2 Assay for human Sterol Regulatory Element Binding (SREBP) (AID 2282962). The note with it: HepG2 Attagene cis-factorial SREBP reporter, mRNA; actives raise or lower the signal. An outline of the steps: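 Twenty-four hours after chemical dosing of transfected HepG2 cultures, reporter RNA was converted to cDNA, amplified, end-labelled with 6-FAM and resolved by capillary electrophoresis. Responses were fitted relative to DMSO.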

The target in assay [6] is Signal transducer and activator of transcription 3 (Homo sapiens) (UniProt P40763). Kind of assay: ATG_STAT3_CIS: Attagene CIS-FACTORIAL HepG2 Assay for human Signal Transducer and Activator of Transcription 3 (STAT3) (AID 2282963). The note with it: HepG2, Attagene cis-factorial STAT3 reporter transcription; actives raise or lower the signal. In outline:
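Values derive from bidirectional fits relative to DMSO of reporter mRNA levels, measured by RT-PCR with capillary electrophoresis, in HepG2 cells carrying transiently transfected cis-regulated reporter units and exposed 24 h.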

Assay [7] is described as follows: ATG_TA_CIS: Attagene CIS-FACTORIAL HepG2 Assay for human TA Basal Promoter (AID 2282964). To be noted: HepG2 Attagene CIS-factorial TA basal promoter reporter; actives raise or lower the signal. An outline of the steps:
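Background-control readout: TA basal promoter reporter mRNA, fitted in both directions relative to DMSO. Measured by RT-PCR and capillary electrophoresis 24 hours after treating HepG2 human liver cells transiently carrying multiplexed cis-regulated reporter constructs.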

Assay [8] in a line: ATG_TCF_b_cat_CIS: Attagene CIS-FACTORIAL HepG2 Assay for human T-Cell-Factor with beta-catenin (TCF/b-cat) (AID 2282965). To be noted: HepG2 TCF/beta-catenin cis-reporter transcription, actives raise or lower the signal. In outline: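 Cells of the HepG2 line carry transiently transfected reporter units whose promoters respond to endogenous factors. Twenty-four hours post-dosing, reporter mRNA induction is measured by fluorescent RT-PCR and capillary electrophoresis, with DMSO as baseline.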

Assay [9] in a line: ATG_TAL_CIS: Attagene CIS-FACTORIAL HepG2 Assay for human TAL Basal Promoter (AID 2282966).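 Further: background control endpoint measuring basal TAL promoter reporter mRNA not a specific factor.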 To be noted: HepG2 Attagene cis-factorial TAL promoter reporter; actives raise or lower the signal. An outline of the steps: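 RT-PCR plus capillary electrophoresis quantifies reporter mRNA induction in transiently transfected HepG2 cells after 24 h chemical treatment. DMSO serves as negative control and baseline for bidirectional fitting.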

Assay [10] is described as follows: ATG_VDRE_CIS: Attagene CIS-FACTORIAL HepG2 Assay for human Vitamin D Receptor Element (VDRE) (AID 2282968). To be noted: HepG2 VDRE cis-reporter transcription, actives raise or lower the signal. In outline: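 Cell-based multiplexed reporter format in human liver HepG2 cells, 24 h post-dose. Fluorescence from capillary electrophoresis of reporter cDNA gives the signal, with DMSO as negative control and baseline.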

Assay [11] has as its target Estrogen receptor (Homo sapiens) (UniProt P03372). Kind of assay: ATG_ERa_TRANS: Attagene TRANS-FACTORIAL HepG2 Assay for human Estrogen Receptor alpha (ERa) (AID 2282970; active means hit-call score of the fitted dose curve at least 0.9, where 1 is the maximum). The note with it: HepG2 Attagene TRANS ERa GAL4 reporter, mRNA. An outline of the steps:
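Cells: HepG2, transiently transfected. Construct: GAL4-UAS reporter units regulated by exogenous NR-Gal4 chimeras. Time: 24 h. Detection: reporter mRNA by RT-PCR, capillary electrophoresis, fluorescence. Baseline: DMSO, upward fitting.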

The target in assay [12] is X-box-binding protein 1 (Homo sapiens) (UniProt P17861). Kind of assay: ATG_Xbp1_CIS: Attagene CIS-FACTORIAL HepG2 Assay for human X-box Binding Protein 1 (XBP1) (AID 2282972). To be noted: HepG2 XBP1 cis-element reporter, Attagene multiplex; actives raise or lower the signal. In outline:
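After a 24-hour chemical exposure of HepG2 cells carrying cis-regulated reporters, reporter mRNA levels are assessed. Quantification uses RT-PCR, 6-FAM labelling and capillary electrophoresis. Gain- or loss-of-signal is fitted against DMSO.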

The nature of assay [13]: ATG_TGFb_CIS: Attagene CIS-FACTORIAL HepG2 Assay for human Transforming Growth Factor (TGF) (AID 2282967). To be noted: HepG2 Attagene CIS TGFb reporter, mRNA transcription; actives raise or lower the signal. In outline: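 Endogenous TGFB1-linked transcription factor activity read as reporter mRNA via RT-PCR and capillary electrophoresis, 24 h after dosing transiently transfected HepG2 cells. Gain or loss of signal fitted relative to DMSO.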

Assay [14] can be described thus: ATG_M_19_TRANS: Attagene TRANS-FACTORIAL HepG2 Assay for M19 Transcription Factor (Internal Marker) (AID 2282974; active means hit-call score of the fitted dose curve at least 0.9, where 1 is the maximum). The note with it: HepG2 Attagene TRANS-FACTORIAL M19 internal marker reporter. An outline of the steps:
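After transfection of HepG2 with GAL4-UAS-driven reporter constructs, cells are dosed for 24 h. Total RNA is reverse-transcribed, reporter sequences PCR-amplified and labelled, then HpaI-digested and sized by capillary electrophoresis.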

Assay [15] in a line: ATG_RORE_CIS: Attagene CIS-FACTORIAL HepG2 Assay for human RAR-related Orphan Receptor Element (RORE) (AID 2282959). The note with it: HepG2 Attagene cis-factorial RORE reporter, mRNA; actives raise or lower the signal. In outline:
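Multiplexed reporter assay measuring mRNA induction from a cis promoter element in transiently transfected HepG2 cells after 24 h treatment. Detection via RT-PCR and capillary electrophoresis fluorescence; DMSO serves as baseline.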

Assay [16] addresses Nuclear receptor subfamily 1 group I member 3 (Homo sapiens) (UniProt Q14994). Kind of assay: ATG_CAR_TRANS: Attagene TRANS-FACTORIAL HepG2 Assay for human Constitutive Androstane Receptor (CAR) (AID 2282969; active means hit-call score of the fitted dose curve at least 0.9, where 1 is the maximum;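 further: activators raise reporter mRNA above DMSO so AC50 marks induction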). The note with it: HepG2 Attagene TRANS-FACTORIAL CAR reporter. An outline of the steps:
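HepG2 cells transiently transfected with GAL4-UAS reporter units; TRANS format reads activity of exogenous chimeric NR-Gal4 protein. After 24 h dosing, reporter mRNA quantified by RT-PCR, 6-FAM labelling and capillary electrophoresis; gain of signal fitted against DMSO.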

The target in assay [17] is Steroid hormone receptor ERR1 (Homo sapiens) (UniProt P11474). Kind of assay: ATG_ERRa_TRANS: Attagene TRANS-FACTORIAL HepG2 Assay for human Estrogen-Related Receptor alpha (ERRa) (AID 2282971; active means hit-call score of the fitted dose curve at least 0.9, where 1 is the maximum). The note with it: HepG2 Attagene TRANS reporter, ERRa transactivation. In outline:
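Reporter transcripts from ERRa-Gal4 chimera activity measured in transiently transfected human HepG2 cells 24 hours after dosing, using RT-PCR with 6-FAM primer extension, HpaI digestion and capillary electrophoresis; DMSO is baseline.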

For assay [18], the target named is Paired box protein Pax-6 (Homo sapiens) (UniProt P26367). The experiment in a line: ATG_Pax6_CIS: Attagene CIS-FACTORIAL HepG2 Assay for human Paired Box 6 (PAX6) (AID 2282956). To be noted: HepG2 CIS-FACTORIAL PAX6 reporter transcription, RNA readout; actives raise or lower the signal. In outline:
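After twenty-four hours of chemical exposure, transfected HepG2 cells are harvested for RNA. Cis-promoter reporter transcripts are amplified, fluorescently labelled and sized by capillary electrophoresis, with gain and loss of signal scored against DMSO.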

Assay [19] in a line: ATG_PPRE_CIS: Attagene CIS-FACTORIAL HepG2 Assay for human Peroxisome Proliferator-activated Response Element (PPRE) (AID 2282958). To be noted: HepG2 PPRE cis-element reporter, Attagene transcription factor profiling; actives raise or lower the signal. An outline of the steps: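 Transcript-level reporter induction in transfected HepG2 cells after 24 h chemical exposure, quantified by fluorescence from RT-PCR products separated by capillary electrophoresis.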

The nature of assay [20]: ATG_GAL4_TRANS: Attagene TRANS-FACTORIAL HepG2 Assay for GAL4 (Internal Marker) (AID 2282976; active means hit-call score of the fitted dose curve at least 0.9, where 1 is the maximum). To be noted: HepG2 Attagene TRANS GAL4 internal marker reporter. An outline of the steps:
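In transfected human HepG2 liver cells dosed 24 h, GAL4 reporter mRNA serves as a baseline marker. Detection by RT-PCR with fluorescent capillary electrophoresis, activity fitted upward relative to DMSO.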

Signal transducer and activator of transcription 3 (Homo sapiens), sequence (P40763 whole entry, looked up): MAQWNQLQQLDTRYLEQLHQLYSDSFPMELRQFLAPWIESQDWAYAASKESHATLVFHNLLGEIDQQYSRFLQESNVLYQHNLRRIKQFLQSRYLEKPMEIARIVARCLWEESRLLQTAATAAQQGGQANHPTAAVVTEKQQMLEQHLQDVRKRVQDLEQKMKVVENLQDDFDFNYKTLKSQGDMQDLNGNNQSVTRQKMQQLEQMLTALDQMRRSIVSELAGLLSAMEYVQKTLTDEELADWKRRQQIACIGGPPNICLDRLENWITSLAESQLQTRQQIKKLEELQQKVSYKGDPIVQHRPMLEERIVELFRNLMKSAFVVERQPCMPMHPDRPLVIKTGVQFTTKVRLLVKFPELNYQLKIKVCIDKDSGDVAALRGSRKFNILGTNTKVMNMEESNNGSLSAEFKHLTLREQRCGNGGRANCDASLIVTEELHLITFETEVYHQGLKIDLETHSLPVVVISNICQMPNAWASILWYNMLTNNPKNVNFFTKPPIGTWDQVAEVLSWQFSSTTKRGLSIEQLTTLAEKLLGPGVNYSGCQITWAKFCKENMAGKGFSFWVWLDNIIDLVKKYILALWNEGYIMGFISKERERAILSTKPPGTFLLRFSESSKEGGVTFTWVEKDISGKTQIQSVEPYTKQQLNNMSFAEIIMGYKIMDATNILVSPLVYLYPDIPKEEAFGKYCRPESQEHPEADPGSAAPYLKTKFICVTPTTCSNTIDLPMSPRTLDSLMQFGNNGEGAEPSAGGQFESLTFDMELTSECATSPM
Transcription factor Sp1 (Homo sapiens), sequence (P08047 whole entry, looked up): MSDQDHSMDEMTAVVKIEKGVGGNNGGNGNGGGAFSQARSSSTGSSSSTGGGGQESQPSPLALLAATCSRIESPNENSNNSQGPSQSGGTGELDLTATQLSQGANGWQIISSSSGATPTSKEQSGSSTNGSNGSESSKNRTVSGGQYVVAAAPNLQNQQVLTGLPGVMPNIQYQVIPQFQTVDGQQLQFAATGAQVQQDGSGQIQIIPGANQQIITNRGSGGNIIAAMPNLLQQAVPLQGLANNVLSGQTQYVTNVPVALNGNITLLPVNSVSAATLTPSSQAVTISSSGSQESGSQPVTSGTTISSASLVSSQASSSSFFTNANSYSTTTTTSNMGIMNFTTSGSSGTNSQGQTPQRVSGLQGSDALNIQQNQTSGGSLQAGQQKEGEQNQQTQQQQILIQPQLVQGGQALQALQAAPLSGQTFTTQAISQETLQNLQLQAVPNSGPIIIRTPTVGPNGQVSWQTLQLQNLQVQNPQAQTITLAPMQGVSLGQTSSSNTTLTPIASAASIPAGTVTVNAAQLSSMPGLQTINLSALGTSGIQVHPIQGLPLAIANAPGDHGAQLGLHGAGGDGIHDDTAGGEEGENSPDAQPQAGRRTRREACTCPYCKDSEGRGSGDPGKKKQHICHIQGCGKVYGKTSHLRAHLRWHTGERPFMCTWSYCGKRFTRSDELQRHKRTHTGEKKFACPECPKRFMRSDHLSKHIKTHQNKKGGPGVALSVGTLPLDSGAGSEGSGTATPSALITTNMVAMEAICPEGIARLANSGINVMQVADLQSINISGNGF
Estrogen receptor (Homo sapiens), sequence (P03372 whole entry, looked up, the tested form may be a part): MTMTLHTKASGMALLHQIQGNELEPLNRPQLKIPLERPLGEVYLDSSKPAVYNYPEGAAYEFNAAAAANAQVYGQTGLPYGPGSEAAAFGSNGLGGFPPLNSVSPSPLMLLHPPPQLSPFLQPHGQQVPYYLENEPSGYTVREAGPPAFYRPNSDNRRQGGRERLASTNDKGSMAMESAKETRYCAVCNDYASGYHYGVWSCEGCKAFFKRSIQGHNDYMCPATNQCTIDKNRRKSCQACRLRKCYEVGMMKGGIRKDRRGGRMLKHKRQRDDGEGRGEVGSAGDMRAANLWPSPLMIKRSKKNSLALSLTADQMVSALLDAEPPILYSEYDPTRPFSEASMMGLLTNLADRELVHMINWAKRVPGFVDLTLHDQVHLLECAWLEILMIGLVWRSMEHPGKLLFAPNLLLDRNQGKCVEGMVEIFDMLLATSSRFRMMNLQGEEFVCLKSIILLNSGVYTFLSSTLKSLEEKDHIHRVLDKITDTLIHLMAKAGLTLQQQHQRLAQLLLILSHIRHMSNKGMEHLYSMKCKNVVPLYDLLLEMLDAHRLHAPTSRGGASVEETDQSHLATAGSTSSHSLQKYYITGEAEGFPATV
X-box-binding protein 1 (Homo sapiens), sequence (P17861 whole entry, looked up): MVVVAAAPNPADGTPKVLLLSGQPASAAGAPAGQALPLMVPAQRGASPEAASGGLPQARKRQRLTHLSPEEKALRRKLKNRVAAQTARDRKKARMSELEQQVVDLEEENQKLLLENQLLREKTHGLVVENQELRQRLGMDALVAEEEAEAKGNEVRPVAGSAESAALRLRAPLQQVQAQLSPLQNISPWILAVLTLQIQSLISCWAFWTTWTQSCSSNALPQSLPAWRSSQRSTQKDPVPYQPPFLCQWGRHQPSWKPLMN
Paired box protein Pax-6 (Homo sapiens), sequence (P26367 whole entry, looked up): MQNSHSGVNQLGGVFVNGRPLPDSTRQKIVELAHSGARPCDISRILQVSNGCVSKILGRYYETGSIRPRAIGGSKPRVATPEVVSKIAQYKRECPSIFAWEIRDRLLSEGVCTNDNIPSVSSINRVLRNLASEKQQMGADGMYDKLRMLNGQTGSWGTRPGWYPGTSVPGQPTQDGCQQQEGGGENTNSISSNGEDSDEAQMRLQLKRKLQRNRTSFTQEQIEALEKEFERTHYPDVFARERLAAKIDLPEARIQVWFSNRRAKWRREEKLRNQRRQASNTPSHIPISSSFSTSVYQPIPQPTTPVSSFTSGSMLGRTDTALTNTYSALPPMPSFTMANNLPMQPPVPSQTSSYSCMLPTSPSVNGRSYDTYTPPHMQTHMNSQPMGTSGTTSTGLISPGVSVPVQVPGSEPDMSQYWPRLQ
Nuclear receptor subfamily 1 group I member 3 (Homo sapiens), sequence (Q14994 whole entry, looked up, the tested form may be a part): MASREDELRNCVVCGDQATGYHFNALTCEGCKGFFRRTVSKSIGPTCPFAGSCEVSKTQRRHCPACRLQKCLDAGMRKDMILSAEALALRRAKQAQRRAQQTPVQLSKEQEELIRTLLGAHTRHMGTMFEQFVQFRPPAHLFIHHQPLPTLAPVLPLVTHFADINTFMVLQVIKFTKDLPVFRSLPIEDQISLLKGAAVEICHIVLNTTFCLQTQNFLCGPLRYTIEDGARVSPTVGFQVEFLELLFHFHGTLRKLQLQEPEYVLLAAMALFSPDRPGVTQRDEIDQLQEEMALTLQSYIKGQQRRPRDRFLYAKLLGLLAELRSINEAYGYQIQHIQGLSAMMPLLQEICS
Steroid hormone receptor ERR1 (Homo sapiens), sequence (P11474 whole entry, looked up, the tested form may be a part): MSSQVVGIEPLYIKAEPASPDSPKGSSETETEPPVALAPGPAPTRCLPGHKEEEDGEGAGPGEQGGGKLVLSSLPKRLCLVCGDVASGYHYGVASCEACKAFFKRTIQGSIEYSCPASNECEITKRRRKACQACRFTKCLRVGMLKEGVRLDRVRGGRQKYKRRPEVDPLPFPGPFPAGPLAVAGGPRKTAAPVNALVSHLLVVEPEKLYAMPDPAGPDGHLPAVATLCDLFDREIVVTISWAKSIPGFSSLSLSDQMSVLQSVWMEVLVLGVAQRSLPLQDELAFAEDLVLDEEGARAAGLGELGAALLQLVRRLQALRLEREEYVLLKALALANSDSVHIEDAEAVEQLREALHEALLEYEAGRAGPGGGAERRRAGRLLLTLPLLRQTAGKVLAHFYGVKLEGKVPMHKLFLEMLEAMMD

As for `CC(C)OC(=O)c1ccccc1`, the outcome in assay [1], in [2], in assay [3], in assay [4], in [5] and in [6] was inactive. Moreover, the compound was called inactive in assay [7], in [8], in assay [9], in [10], in [11] and in assay [12].
`O=C(OCc1ccccc1)c1ccc(O)cc1`: the AC50 in [1] is 63.7 µM (active); in assay [2], 26.8 µM (active); in assay [5], 72.8 µM (active); in assay [7], 100 µM (active); in [8], 124 µM (active); in assay [11], 26.7 µM (active). Further, the call in assay [4], in assay [6], in [9], in assay [13] and in assay [14] was inactive.
Take `CCCCOC(=O)CCC(C)=O`: the result in assay [1], in assay [2], in assay [15], in assay [3], in assay [4] and in [5] was inactive. Besides, the compound was called inactive in assay [6], in assay [8], in assay [9], in [13], in assay [10] and in assay [16]. Besides, the compound was called inactive in assay [11] and in assay [14].
As for `COc1ccc(C(=O)/C(Br)=C\C(=O)O)cc1`, the result in assay [1], in assay [2], in [3], in [5], in assay [6] and in [8] was inactive. The compound was classed as inactive in [9], in assay [13], in [11], in [17] and in assay [12]. In addition, the AC50 is 32.5 µM (active) in assay [15], 59 µM (active) in assay [4] and 35.7 µM (active) in assay [10].
For `Nc1ccc(Cl)c(N)c1`, the outcome in assay [18], in [2], in assay [19], in assay [15], in assay [3] and in assay [4] was inactive. The compound was called inactive in assay [5], in assay [6], in assay [7], in [8], in assay [9] and in assay [13]. In addition, the outcome in [10], in assay [11], in assay [14] and in assay [20] was inactive.

(Values after PubChem BioAssay (EPA / NIEHS).)
